Data from PubChem BioAssay (EPA / NIEHS).
Records with an inconclusive call do not appear. Calls of active or inactive are those of the source. Rule for the calls: active = hit-call score of the fitted dose curve at least 0.9, where 1 is the maximum; inconclusive = response in the unintended direction; inactive = score below 0.9.

Legend:
[1] = biological target: human AKT serine/threonine Kinase 1 (AKT1), AKT1 (gene 207) (UniProt P31749); assay: NVS_ENZ_hAKT1: NovaScreen (NVS) Enzymatic Assay for human AKT serine/threonine Kinase 1 (AKT1) (AID 2283138)
Chain of human AKT serine/threonine Kinase 1 (AKT1), AKT1 (gene 207) (P31749 whole entry, looked up): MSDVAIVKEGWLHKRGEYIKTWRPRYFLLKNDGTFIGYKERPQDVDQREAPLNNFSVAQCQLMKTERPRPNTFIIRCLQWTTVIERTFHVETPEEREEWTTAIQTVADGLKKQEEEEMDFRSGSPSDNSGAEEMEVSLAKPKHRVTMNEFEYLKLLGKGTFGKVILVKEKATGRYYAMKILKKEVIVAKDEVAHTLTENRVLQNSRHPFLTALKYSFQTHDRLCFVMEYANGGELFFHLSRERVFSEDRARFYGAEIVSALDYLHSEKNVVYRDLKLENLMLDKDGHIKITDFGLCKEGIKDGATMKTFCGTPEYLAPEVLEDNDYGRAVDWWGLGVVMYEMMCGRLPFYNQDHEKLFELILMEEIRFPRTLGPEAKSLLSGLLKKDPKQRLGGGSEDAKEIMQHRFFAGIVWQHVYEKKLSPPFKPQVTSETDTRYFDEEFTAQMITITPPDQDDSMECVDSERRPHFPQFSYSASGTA
In short: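 Recombinant human AKT1 with a specific substrate, product separated by electrophoretic mobility shift, read after 1 h. Compounds at 25 uM in duplicate, then concentration-response up to 50 uM for hits; inhibition relative to DMSO.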

[2] = biological target: Caspase-3 (Homo sapiens) (UniProt P42574); assay: NVS_ENZ_hCASP3: NovaScreen (NVS) Enzymatic Assay for human Caspase 3 (CASP3) (AID 2283139)
Chain of Caspase-3 (Homo sapiens) (P42574 whole entry, looked up): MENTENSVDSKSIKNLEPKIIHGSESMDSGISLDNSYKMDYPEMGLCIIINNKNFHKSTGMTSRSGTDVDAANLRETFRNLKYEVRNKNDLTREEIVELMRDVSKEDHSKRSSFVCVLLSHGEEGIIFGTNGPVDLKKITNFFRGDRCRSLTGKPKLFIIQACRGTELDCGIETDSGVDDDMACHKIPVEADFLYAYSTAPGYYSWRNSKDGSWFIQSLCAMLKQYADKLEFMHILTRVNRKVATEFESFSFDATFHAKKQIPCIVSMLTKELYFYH
In short: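 Recombinant human caspase-3 from E. coli with a fluorogenic substrate, read by fluorescence 1 h after dosing. Primary screen in duplicate at 25 uM. Actives (for example ≥30% inhibition) rerun as concentration-response up to 50 uM.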

[3] = biological target: human AKT serine/threonine Kinase 2 (AKT2), AKT2 (gene 208) (UniProt P31751); assay: NVS_ENZ_hAKT2: NovaScreen (NVS) Enzymatic Assay for human AKT serine/threonine Kinase 2 (AKT2) (AID 2283141)
In short: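 Cell-free fluorescence/electrophoretic mobility shift readout of recombinant human AKT2 activity, 1 h after chemical dosing. Duplicate primary screen at 25 uM, then singleton concentration-response up to 50 uM; loss of signal versus DMSO baseline.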

[4] = biological target: human Casein Kinase 1-delta (CK1D), CSNK1D (gene 1453) (UniProt P48730); assay: NVS_ENZ_hCK1D: NovaScreen (NVS) Enzymatic Assay for human Casein Kinase 1-delta (CK1D) (AID 2283148)
Chain of human Casein Kinase 1-delta (CK1D), CSNK1D (gene 1453) (P48730 whole entry, looked up): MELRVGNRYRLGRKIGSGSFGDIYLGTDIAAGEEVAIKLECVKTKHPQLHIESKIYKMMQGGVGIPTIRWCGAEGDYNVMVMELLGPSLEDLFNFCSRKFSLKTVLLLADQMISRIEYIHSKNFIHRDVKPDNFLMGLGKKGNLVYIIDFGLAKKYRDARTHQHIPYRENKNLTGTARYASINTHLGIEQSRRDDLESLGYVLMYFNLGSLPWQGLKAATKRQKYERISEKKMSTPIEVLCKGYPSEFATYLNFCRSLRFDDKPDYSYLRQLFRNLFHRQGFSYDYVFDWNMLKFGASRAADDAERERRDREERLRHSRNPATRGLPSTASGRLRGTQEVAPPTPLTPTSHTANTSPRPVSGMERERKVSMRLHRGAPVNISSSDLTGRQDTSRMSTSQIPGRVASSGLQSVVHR
In short: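 Recombinant human CK1-delta, cell-free; fluorescent substrate with electrophoretic mobility-shift separation of product, read 1 h after dosing. Single 25 uM duplicate screen, then concentration-response up to 50 uM; loss of signal vs DMSO.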

[5] = biological target: rat CYP3A2, Cyp3a2 (gene 266682) (UniProt P05183); assay: NVS_ADME_rCYP3A2: NovaScreen (NVS) CYP450-related Enzyme Activity (ADME) Assay for rat CYP3A2 (AID 2283128)
Chain of rat CYP3A2, Cyp3a2 (gene 266682) (P05183 whole entry, looked up): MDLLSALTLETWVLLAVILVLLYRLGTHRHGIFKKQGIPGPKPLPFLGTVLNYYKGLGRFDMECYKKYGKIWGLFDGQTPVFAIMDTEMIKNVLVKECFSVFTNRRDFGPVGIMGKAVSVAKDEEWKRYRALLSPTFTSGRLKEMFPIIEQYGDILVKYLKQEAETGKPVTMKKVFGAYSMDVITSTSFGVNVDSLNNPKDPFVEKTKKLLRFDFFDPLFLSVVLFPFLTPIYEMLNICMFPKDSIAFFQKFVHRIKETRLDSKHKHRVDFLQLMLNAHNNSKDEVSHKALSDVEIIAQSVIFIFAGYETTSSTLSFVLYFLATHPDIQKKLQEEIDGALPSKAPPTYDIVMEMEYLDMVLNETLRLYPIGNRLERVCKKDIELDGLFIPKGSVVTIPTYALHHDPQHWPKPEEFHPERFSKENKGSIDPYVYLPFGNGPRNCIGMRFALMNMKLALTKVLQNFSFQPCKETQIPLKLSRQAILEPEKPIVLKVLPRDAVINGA
In short: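 Cell-free rat CYP3A2 enzyme assay with fluorescent substrate, read 0.5 h after dosing. Primary duplicate screen at 10 uM; actives run in concentration-response up to 20 uM, relative to acetonitrile baseline.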

[6] = biological target: Histone deacetylase 3 (Homo sapiens) (UniProt O15379); assay: NVS_ENZ_hHDAC3: NovaScreen (NVS) Enzymatic Assay for human Histone Deacetylase 3 (HDAC3) (AID 2283163)
Chain of Histone deacetylase 3 (Homo sapiens) (O15379 whole entry, looked up): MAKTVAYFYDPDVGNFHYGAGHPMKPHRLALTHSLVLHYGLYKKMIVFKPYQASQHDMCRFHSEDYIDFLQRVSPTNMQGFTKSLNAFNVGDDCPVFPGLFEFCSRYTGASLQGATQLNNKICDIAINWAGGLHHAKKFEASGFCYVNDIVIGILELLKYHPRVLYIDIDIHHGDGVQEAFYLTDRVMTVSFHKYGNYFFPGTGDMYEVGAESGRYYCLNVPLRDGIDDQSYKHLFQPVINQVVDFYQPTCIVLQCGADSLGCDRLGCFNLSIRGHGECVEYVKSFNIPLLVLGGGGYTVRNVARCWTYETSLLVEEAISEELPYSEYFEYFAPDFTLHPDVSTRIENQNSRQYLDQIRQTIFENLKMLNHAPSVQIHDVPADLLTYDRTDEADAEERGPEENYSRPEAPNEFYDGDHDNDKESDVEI
In short: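 Recombinant human HDAC3 with fluorescent substrate, 1 h after dosing; product separated from substrate by electrophoretic mobility shift and read by fluorescence. Primary screen at 25 uM in duplicate; actives (e.g. ≥30% inhibition) retested in concentration-response up to 50 uM.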

[7] = biological target: human Beta-secretase (BACE), BACE1 (gene 23621) (UniProt P56817); assay: NVS_ENZ_hBACE: NovaScreen (NVS) Enzymatic Assay for human Beta-secretase (BACE) (AID 2283140);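 note: hits are inhibitors that reduce fluorescent substrate signal versus DMSO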
Chain of human Beta-secretase (BACE), BACE1 (gene 23621) (P56817 whole entry, looked up): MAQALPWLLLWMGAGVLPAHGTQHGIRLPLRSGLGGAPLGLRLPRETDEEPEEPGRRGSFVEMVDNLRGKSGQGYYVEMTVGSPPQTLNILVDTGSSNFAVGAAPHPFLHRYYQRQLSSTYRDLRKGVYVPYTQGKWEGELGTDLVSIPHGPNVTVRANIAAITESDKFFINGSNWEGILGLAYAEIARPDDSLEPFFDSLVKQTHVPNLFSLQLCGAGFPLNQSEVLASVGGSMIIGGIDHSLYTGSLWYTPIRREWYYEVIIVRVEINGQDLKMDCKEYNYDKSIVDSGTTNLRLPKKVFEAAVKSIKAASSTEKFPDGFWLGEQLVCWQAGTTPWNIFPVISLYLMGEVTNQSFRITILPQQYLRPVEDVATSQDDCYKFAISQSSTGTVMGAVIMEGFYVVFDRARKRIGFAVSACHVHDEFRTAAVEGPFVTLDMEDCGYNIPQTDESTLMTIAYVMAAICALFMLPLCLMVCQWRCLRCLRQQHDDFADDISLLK
In short: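 Cell-free assay of recombinant Sf9-expressed human BACE with fluorescent substrate, read by fluorescence intensity after 1 h. Primary screen in duplicate at 25 uM; actives then run in concentration series; loss of signal relative to DMSO.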

[8] = biological target: human FYN Proto-Oncogene, Src family Tyrosine Kinase (Fyn), FYN (gene 2534) (UniProt P06241); assay: NVS_ENZ_hFyn: NovaScreen (NVS) Enzymatic Assay for human FYN Proto-Oncogene, Src family Tyrosine Kinase (Fyn) (AID 2283161)
In short: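 Recombinant enzyme with fluorescent substrate, product separated by electrophoretic mobility shift; read 1 h after dosing. Duplicate 25 uM single-point screen, actives retested in concentration series; loss of signal vs DMSO.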

[9] = biological target: human Caspase 8 (CASP8), CASP8 (gene 841) (UniProt Q14790); assay: NVS_ENZ_hCASP8: NovaScreen (NVS) Enzymatic Assay for human Caspase 8 (CASP8) (AID 2283146)
Chain of human Caspase 8 (CASP8), CASP8 (gene 841) (Q14790 whole entry, looked up): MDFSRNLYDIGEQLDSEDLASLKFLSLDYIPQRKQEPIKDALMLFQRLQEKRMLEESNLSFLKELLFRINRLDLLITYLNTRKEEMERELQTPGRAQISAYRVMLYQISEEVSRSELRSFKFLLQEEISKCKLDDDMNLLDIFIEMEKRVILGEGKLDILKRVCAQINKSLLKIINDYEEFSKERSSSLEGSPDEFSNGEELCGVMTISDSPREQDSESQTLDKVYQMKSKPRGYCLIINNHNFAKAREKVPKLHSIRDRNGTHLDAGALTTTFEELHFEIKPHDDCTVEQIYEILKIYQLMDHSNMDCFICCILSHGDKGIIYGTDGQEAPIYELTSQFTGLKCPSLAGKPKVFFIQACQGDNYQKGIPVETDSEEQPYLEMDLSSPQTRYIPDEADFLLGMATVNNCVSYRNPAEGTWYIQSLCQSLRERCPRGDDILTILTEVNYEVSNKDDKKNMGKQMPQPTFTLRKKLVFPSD
In short: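 E. coli-expressed enzyme was used in a cell-free fluorogenic substrate assay read 1 h after dosing. Loss of signal was scored relative to DMSO, and the primary screen was run in duplicate at 25 uM.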

[10] = biological target: human Elastase, ELANE (gene 1991) (UniProt P08246); assay: NVS_ENZ_hElastase: NovaScreen (NVS) Enzymatic Assay for human Elastase (AID 2283153)
Chain of human Elastase, ELANE (gene 1991) (P08246 whole entry, looked up): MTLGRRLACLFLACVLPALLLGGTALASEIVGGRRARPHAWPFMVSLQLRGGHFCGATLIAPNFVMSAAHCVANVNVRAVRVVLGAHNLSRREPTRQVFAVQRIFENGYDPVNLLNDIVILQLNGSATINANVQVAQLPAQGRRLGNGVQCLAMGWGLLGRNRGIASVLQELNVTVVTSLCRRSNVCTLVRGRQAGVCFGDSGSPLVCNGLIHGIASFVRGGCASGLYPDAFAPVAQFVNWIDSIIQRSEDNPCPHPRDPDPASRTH
In short: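 Cell-free elastase from human neutrophils, 1.5 h after dosing, activity read by absorbance. Primary screen in duplicate at 25 uM; hits (e.g., 30% inhibition) rerun in singleton concentration-response up to 50 uM, fitted versus DMSO.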

[11] = biological target: CDK2 (gene 1017) (UniProt P24941); assay: NVS_ENZ_hCDK2: NovaScreen (NVS) Enzymatic Assay for human Cyclin-Cependent Kinase 2 (CDK2) (AID 2283144)
In short: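 Cell-free recombinant human CDK2 with fluorescent substrate, product separated by electrophoretic mobility shift; 1 hr read. Primary screen at 25 uM in duplicate, actives retested in concentration-response up to 50 uM; loss of signal versus DMSO.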

[12] = biological target: human Colony Stimulating Factor 1 Receptor (CSF1R), CSF1R (gene 1436) (UniProt P07333); assay: NVS_ENZ_hCSF1R: NovaScreen (NVS) Enzymatic Assay for human Colony Stimulating Factor 1 Receptor (CSF1R) (AID 2283150)
In short: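 Cell-free recombinant human CSF1R kinase with fluorescent substrate, product separated by electrophoretic mobility shift; read 1 h after dosing. Primary screen at 25 uM in duplicate, actives then in concentration-response up to 50 uM, relative to DMSO.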

[13] = biological target: human Ephrin type-A Receptor 1 (EphA1), EPHA1 (gene 2041) (UniProt P21709); assay: NVS_ENZ_hEphA1: NovaScreen (NVS) Enzymatic Assay for human Ephrin type-A Receptor 1 (EphA1) (AID 2283158);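 note: activity is signal loss versus DMSO meaning EphA1 kinase inhibition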
In short: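 Chemicals first tested in duplicate at 25 uM against recombinant EphA1 with a fluorescent substrate; those passing threshold went to singleton dose-response topping at 50 uM. Activity read 1 h later as mobility-shift fluorescence, loss of signal relative to DMSO.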

[14] = biological target: human Esterase Plasma (ES), BCHE (gene 590) (UniProt P06276); assay: NVS_ENZ_hES: NovaScreen (NVS) Enzymatic Assay for human Esterase Plasma (ES) (AID 2283157)
Chain of human Esterase Plasma (ES), BCHE (gene 590) (P06276 whole entry, looked up): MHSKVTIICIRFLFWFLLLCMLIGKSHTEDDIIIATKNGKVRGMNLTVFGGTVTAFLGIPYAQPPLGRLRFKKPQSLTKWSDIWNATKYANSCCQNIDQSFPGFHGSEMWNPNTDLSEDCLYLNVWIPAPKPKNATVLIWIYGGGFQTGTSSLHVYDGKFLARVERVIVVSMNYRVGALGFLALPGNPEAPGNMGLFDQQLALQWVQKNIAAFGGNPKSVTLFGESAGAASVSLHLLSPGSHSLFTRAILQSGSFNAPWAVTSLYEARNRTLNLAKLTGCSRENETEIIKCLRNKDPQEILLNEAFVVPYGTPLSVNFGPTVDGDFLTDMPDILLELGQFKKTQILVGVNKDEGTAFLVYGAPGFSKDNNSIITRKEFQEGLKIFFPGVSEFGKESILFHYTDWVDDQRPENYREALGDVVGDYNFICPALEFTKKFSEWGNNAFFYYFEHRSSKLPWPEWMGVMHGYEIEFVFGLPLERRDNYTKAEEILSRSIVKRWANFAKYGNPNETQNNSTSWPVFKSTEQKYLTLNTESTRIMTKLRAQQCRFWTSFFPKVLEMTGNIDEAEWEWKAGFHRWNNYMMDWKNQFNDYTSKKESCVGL
In short: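 Chemicals were added to plasma-extracted human enzyme in a cell-free format, and activity was read colorimetrically after 0.25 hour. Activity loss was referenced to DMSO; concentration-response top dose was 50 uM.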

[15] = biological target: human Ephrin type-B Receptor 1 (EphB1), EPHB1 (gene 2047) (UniProt P54762); assay: NVS_ENZ_hEphB1: NovaScreen (NVS) Enzymatic Assay for human Ephrin type-B Receptor 1 (EphB1) (AID 2283154)
Chain of human Ephrin type-B Receptor 1 (EphB1), EPHB1 (gene 2047) (P54762 whole entry, looked up): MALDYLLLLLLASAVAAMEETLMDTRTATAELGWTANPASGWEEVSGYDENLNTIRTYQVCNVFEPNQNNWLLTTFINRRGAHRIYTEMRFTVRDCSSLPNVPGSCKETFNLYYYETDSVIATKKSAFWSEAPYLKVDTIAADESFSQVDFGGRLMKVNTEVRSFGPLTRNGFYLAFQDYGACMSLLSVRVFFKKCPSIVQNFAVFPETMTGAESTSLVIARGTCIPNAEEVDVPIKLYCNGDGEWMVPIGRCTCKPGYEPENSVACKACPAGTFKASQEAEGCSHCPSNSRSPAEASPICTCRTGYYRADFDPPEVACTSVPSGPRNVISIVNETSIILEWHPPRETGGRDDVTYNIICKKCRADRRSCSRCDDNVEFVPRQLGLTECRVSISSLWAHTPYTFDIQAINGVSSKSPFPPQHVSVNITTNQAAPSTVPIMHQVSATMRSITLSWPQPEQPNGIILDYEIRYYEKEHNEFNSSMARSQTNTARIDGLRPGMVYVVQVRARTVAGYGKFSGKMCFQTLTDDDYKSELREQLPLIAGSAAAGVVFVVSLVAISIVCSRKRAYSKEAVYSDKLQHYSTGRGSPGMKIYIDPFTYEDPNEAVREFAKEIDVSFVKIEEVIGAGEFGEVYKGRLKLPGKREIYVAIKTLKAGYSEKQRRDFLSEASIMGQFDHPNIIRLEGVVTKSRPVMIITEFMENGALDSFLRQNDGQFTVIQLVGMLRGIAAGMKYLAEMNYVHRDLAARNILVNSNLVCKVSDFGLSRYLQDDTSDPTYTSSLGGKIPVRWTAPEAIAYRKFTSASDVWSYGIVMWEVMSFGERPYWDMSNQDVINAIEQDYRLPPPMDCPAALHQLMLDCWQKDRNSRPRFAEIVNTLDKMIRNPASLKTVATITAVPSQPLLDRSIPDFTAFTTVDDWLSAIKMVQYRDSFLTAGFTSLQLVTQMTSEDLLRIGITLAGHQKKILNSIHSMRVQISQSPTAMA
In short: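 Cell-free kinase assay with recombinant enzyme, fluorescent substrate and electrophoretic mobility-shift separation of substrate and product; read 1 h after dosing. Single-concentration duplicate screen at 25 uM; loss of signal versus DMSO baseline.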

Q: Which outcome [1] does the source give for `O=C(Nc1ccc([N+](=O)[O-])cc1Cl)c1cc(Cl)ccc1O` here?
A: inactive

Q: What about the outcome [2] of the same compound?
A: inactive

Q: What about the outcome [3] of the same compound?
A: inactive

Q: And the outcome [4]?
A: inactive

Q: What does the source list for `CSC(=O)c1cccc2nnsc12`?
A: AC50 [5]: 1.79 µM (active); outcome [6]: inactive

Q: With `CCCCOCCOCCOCc1cc2c(cc1CCC)OCO2` as the compound, how does the AC50 [5] read?
A: 4.85 µM (active)

Q: With `CC(C)(C)[C@@H](O)[C@@H](Cc1ccc(Cl)cc1)n1cncn1` as the compound, how does the AC50 [5] read?
A: 4.88 µM (active)

Q: For `CCCCCCC(C)OC(=O)COc1nc(F)c(Cl)c(N)c1Cl` (stereo not given), which AC50 [7] is on record?
A: 3.29 µM (active)

Q: For `CC(C)CCCCCCc1ccc(O)cc1`, which outcome [1] is on record?
A: inactive

Q: And the outcome [4]?
A: inactive

Q: And the outcome [8]?
A: inactive

Q: And the outcome [6]?
A: inactive

Q: `COC(=O)c1cccc(C)c1S(=O)(=O)NC(=O)Nc1nc(OCC(F)(F)F)nc(N(C)C)n1` was tested. Which outcome [2] did it give?
A: inactive

Q: What about the outcome [9] of the same compound?
A: inactive

Q: And the outcome [10]?
A: inactive

Q: `CCN(Cc1c(F)cccc1Cl)c1c([N+](=O)[O-])cc(C(F)(F)F)cc1[N+](=O)[O-]` was tested. Which AC50 [5] did it give?
A: 4.04 µM (active)

Q: What does the source list for `O=C(c1ccc(O)cc1O)c1ccc(O)cc1O`?
A: outcome [7]: inactive; AC50 [11]: 17 µM (active); AC50 [4]: 17.3 µM (active); AC50 [12]: 11.6 µM (active); AC50 [13]: 25 µM (active); AC50 [8]: 15.1 µM (active); outcome [6]: inactive

Q: Which outcome [14] does the source give for `CCN(CC)C(=O)c1cccc(C)c1` here?
A: inactive

Q: Which outcome [13] does the source give for `O=C(c1ccccc1)C1CCCCC1` here?
A: inactive

Q: With `CCCN(CCC)c1c([N+](=O)[O-])cc(C(F)(F)F)c(N)c1[N+](=O)[O-]` as the compound, how does the outcome [9] read?
A: inactive

Q: And the outcome [15]?
A: inactive

Q: For `CCOC(=O)C(C)Oc1ccc(Oc2nc3ccc(Cl)cc3o2)cc1` (stereo not given), which outcome [15] is on record?
A: inactive

Q: And the outcome [14]?
A: inactive
